Reference: PubChem BioAssay AID651548 (Broad Institute, 2012)
Where “and” joins values, the source holds several entries; their conditions need not be identical. Identical values can stand only once. In all, about 57,000 compounds went through this assay and about 200 (0.35%) were called active. The sample as a whole holds a higher share of actives than the screen did. Values without a mark were called inactive.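 The calls were made as follows: active = mean inhibition of replicates at least 50% and every single replicate also reaching 50%; inconclusive = mean inhibition at least 50% but some replicate falls below 50%; inactive = mean inhibition under 50%.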

Target: Histone-lysine N-methyltransferase EZH2 (Homo sapiens) (UniProt Q15910)
Test: EZH2/PRC2 methyltransferase inhibitors, primary screen, biochemical, DELFIA time-resolved fluorescence, single point (AID 651548);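 also: dimethyl H3K27 on biotinylated H3 21-44 peptide detected by antibody; plate controls were median neutral control wells for no effect and median positive control wells for full effect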
Details: PRC2 H3K27 methylation, DELFIA TRF, 1 h; at 12.5 µM; hits give high values

Sequence of Histone-lysine N-methyltransferase EZH2 (Homo sapiens) (Q15910 whole entry, looked up): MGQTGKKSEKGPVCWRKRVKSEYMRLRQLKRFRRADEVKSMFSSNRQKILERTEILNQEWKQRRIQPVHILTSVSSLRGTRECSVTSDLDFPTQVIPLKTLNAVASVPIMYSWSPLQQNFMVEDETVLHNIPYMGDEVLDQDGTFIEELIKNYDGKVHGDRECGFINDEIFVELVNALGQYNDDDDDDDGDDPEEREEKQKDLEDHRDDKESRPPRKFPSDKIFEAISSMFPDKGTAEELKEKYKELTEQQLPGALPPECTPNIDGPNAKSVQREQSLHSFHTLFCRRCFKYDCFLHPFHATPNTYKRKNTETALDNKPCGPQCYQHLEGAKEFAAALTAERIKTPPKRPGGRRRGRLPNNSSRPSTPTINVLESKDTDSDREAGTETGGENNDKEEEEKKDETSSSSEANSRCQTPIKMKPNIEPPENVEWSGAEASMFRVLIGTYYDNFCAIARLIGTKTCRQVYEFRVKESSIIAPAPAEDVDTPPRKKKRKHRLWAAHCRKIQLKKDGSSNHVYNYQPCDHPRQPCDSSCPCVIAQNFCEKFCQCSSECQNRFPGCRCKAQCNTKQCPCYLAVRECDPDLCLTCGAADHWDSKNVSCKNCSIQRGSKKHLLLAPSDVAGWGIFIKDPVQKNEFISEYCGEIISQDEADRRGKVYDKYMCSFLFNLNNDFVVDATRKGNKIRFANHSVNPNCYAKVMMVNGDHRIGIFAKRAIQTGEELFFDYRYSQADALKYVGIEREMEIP

Compound	inhibition
CC(C)NC(=O)N[C@@H]1CC[C@H](CCn2cc(-c3ccccc3)nn2)O[C@H]1CO	6.84%
C[C@@H]1CN([C@@H](C)CO)S(=O)(=O)c2ccc(-c3ccc(F)cc3)cc2O[C@H]1CN(C)C(=O)c1ccccc1F	-11%
CO[C@@H]1CN(C)C(=O)c2cc(NC(C)=O)ccc2OC[C@@H](C)N(C(=O)NC2CCCCC2)C[C@H]1C	3.91%
CC(C)NC(=O)N(C)C[C@@H]1Oc2cc(C#C[C@H](C)O)ccc2S(=O)(=O)N([C@@H](C)CO)C[C@H]1C	8.88%
CO[C@H]1CN(C)C(=O)c2cc(NS(=O)(=O)c3ccccc3)ccc2OC[C@H](C)NC[C@@H]1C	3.07%
COCC(=O)Nc1ccc2c(c1)[C@@H]1C[C@H](CC(=O)NCc3cc(F)ccc3F)O[C@@H](CO)[C@@H]1O2	-6.69%
CO[C@@H]1CN(C)C(=O)c2cc(NC(=O)c3ccccc3F)ccc2OC[C@H](C)N(C(C)=O)C[C@@H]1C	-5.74%
CO[C@@H]1CN(C)C(=O)c2cc(NC(=O)Nc3ccc4c(c3)OCO4)ccc2OC[C@@H](C)NC[C@@H]1C	3.91%
COc1ccccc1NC(=O)N[C@H]1CC[C@@H](CC(=O)N[C@@H](C)c2ccccc2)O[C@H]1CO	-11.3%
CC(C)NC(=O)N(C)C[C@H]1Oc2ncc(-c3ccccc3F)cc2C(=O)N([C@@H](C)CO)C[C@@H]1C	-0.301%
CO[C@@H]1CN(C)C(=O)c2cc(NC(=O)NC3CCCCC3)ccc2OC[C@H](C)N(CC2CC2)C[C@H]1C	-6.48%
O=C(CCN1CCCCC1)N[C@H]1CC[C@H](CCNS(=O)(=O)c2ccc(F)cc2)O[C@@H]1CO	4.74%
C[C@H](NC(=O)C[C@@H]1C[C@@H]2c3cc(NC(=O)Nc4ccc(C(F)(F)F)cc4)ccc3O[C@@H]2[C@H](CO)O1)c1ccccc1	-10.9%
C[C@@H]1CN([C@@H](C)CO)C(=O)c2cc(C#CC3CCCCC3)cnc2O[C@@H]1CN(C)Cc1cncnc1	-2.95%
CN(C)CCCSc1ccccc1NC(=O)/C=C/c1ccccc1	7.12% and -8.56%
C[C@H](NC(=O)C[C@H]1C=C[C@@H](NC(=O)C2CCOCC2)[C@@H](CO)O1)c1ccccc1	3.06%
O=C(N[C@H]1CC[C@H](CCNS(=O)(=O)c2ccc(F)cc2)O[C@H]1CO)C1CCCC1	-3.3%
COC(=O)C1=CO[C@@H](O[C@@H]2O[C@H](CO)[C@@H](O)[C@H](O)[C@H]2O)[C@@H]2[C@@H](C)[C@@H](OC(=O)C3=CO[C@@H](O[C@@H]4O[C@H](CO)[C@@H](O)[C@H](O)[C@H]4O)[C@@H]4[C@@H](C)[C@@H](OC(C)=O)C[C@H]34)C[C@H]12	-4.29%
C[C@H]1CN([C@@H](C)CO)S(=O)(=O)c2ccc(C#CC3CCCC3)cc2O[C@@H]1CN(C)C(=O)c1cccc(F)c1	14.8%
CC(C)C#Cc1ccc2c(c1)O[C@H](CN(C)CC1CCOCC1)[C@@H](C)CN([C@H](C)CO)S2(=O)=O	0.383%
CCCCCc1ccc(/C=C/C(=O)Nc2ccccc2C(=O)O)cc1	61.8% (active)

Compound	inhibition
COCC(=O)Nc1ccc2c(c1)OC[C@H](C)N(Cc1ccccc1OC)C[C@@H](C)[C@@H](OC)CN(C)C2=O	-9.26%
COCC#Cc1ccc2c(c1)O[C@H](CN(C)C(=O)CN(C)C)[C@@H](C)CN([C@H](C)CO)S2(=O)=O	-3.07%
CO[C@@H]1CN(C)C(=O)c2cc(NC(=O)c3ccccc3)ccc2OC[C@@H](C)N(C(C)=O)C[C@@H]1C	4.81%
COc1ccccc1NC(=O)N[C@H]1CC[C@H](CCNS(=O)(=O)c2ccc(Cl)cc2)O[C@H]1CO	47.2%
CCCNC(=O)C[C@H]1C[C@@H]2c3cc(NC(=O)NC4CCCC4)ccc3O[C@@H]2[C@@H](CO)O1	5.85%
C[C@@H]1CN([C@H](C)CO)S(=O)(=O)c2ccc(C#CCC3CCCC3)cc2O[C@H]1CN(C)Cc1ccc(C(=O)O)cc1	58.1% (active)
CCCNC(=O)Nc1ccc2c(c1)C(=O)N(C)C[C@@H](OC)[C@H](C)CN(C(=O)C1CCCCC1)[C@H](C)CO2	4.24%
CO[C@H]1CN(C)C(=O)c2cc(NC(=O)Nc3ccccc3F)ccc2OC[C@@H](C)N(CCC(F)(F)F)C[C@@H]1C	-15.8%
O=C(Nc1ccccc1F)N[C@@H]1C=C[C@H](CC(=O)N2CCCCC2)O[C@@H]1CO	-6.07%
COc1cccc(S(=O)(=O)N[C@@H]2C=C[C@H](CC(=O)NC3CCC3)O[C@H]2CO)c1	4.61%
C[C@H]1CN([C@@H](C)CO)C(=O)c2cc(Br)cnc2O[C@@H]1CN(C)S(=O)(=O)c1ccc(F)cc1	30.8%
CC(C)(C)S(=O)N1Cc2cc(C(=O)O)nc(-c3cccc(-c4cc5ccccc5o4)c3)c2[C@@H]1CCO (stereo partly specified)	9.63%
COc1ccc(NC(=O)N[C@H]2CC[C@@H](CCNS(=O)(=O)c3cccc(Cl)c3)O[C@H]2CO)cc1	-37.3%
O=C(CN1CCOCC1)N[C@@H]1CC[C@@H](CCn2cc(C3CCCCC3)nn2)O[C@@H]1CO	3.73%
O=C(C[C@@H]1CC[C@@H](NC(=O)c2ccc3c(c2)OCO3)[C@H](CO)O1)NCc1ccc(Cl)cc1	11.8%
O=C(C[C@H]1C[C@H]2c3cc(NC(=O)C4CCC4)ccc3O[C@H]2[C@@H](CO)O1)NCc1ccc(Cl)cc1	-2.37%
Cc1ccccc1S(=O)(=O)NCC[C@@H]1CC[C@@H](NS(=O)(=O)c2ccccc2C)[C@@H](CO)O1	6.69%
CO[C@H]1CN(C)C(=O)c2cc(NC(=O)C3CCCC3)ccc2OC[C@@H](C)N(C(=O)CC2CC2)C[C@@H]1C	4.88%
O=C(O)CCCc1ccccc1	-7.51%
C[C@@H]1CN([C@H](C)CO)S(=O)(=O)c2ccc(C#CC3(O)CCCC3)cc2O[C@@H]1CN(C)C(=O)c1cccnc1	5.12%
